# Inconclusive results are not listed. The source made the active and inactive calls. Unless noted, no rule for the calls is given here.
# Assays:
# [1] = qHTS profiling of the MIPE4 collection as inhibitors of Plasmodium falciparum (3D7) proliferation (AID 743344);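 also: scaled between DMSO vehicle wells and 0.29 µM artemisinin as full inhibition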; conditions: P. falciparum 3D7 in erythrocytes, SYBR Green DNA fluorescence, 72 h; at 28.5 µM unless noted
# In short: (§1)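 Parasite DNA was quantified by SYBR Green I fluorescence (ex 485, em 535 nm) after overnight lysis in saponin/Triton buffer at room temperature. Cultures at 0.3% parasitemia and 2.5% hematocrit were first exposed to compound for 72 h at 37 C; signals were normalised to artemisinin (0.29 uM) and vehicle wells.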
# [2] = qHTS profiling of the MIPE4 collection as inhibitors of Plasmodium falciparum (DD2) proliferation (AID 743345); conditions: P. falciparum Dd2 in erythrocytes, SYBR Green DNA, 72 h; at 28.5 µM unless noted
# In short: as §1
# [3] = qHTS profiling of the MIPE4 collection as inhibitors of Plasmodium falciparum (DD2) proliferation (Rep 2) (AID 743346); conditions: P. falciparum Dd2 in erythrocytes, SYBR Green DNA, 72 h; at 28.5 µM unless noted
# In short: as §1
# [4] = qHTS profiling of the MIPE4 collection as inhibitors of Plasmodium falciparum (HB3) proliferation (AID 743347);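 also: plate controls were DMSO vehicle wells for no effect and artemisinin wells for full effect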; conditions: P. falciparum HB3 in erythrocytes, SYBR Green DNA, 72 h; at 28.5 µM unless noted
# In short: as §1
# [5] = High-throughput drug toxicity screening in the BPDCN cell line Gen2.2 (AID 1224824); conditions: Gen2.2 BPDCN cells; at 45.8 µM (top of the series) unless noted;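 also: cells exposed to compounds for 48 h before reading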
# In short: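 Readout is ATP luminescence from Gen2.2 cells after two days of drug exposure in serum-containing medium at 37 °C. Values express percent activity, with vehicle defining full signal and 9.2 uM bortezomib defining zero.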
# [6] = High-throughput drug toxicity screening in the BPDCN cell line Cal-1 (AID 1224825); conditions: Cal-1 BPDCN cell viability, qHTS; at 45.8 µM (top of the series) unless noted
# In short: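 Percent activity derived from CellTiter-Glo luminescence, scaling DMSO to 100% and 9.2 uM final bortezomib to 0%. BPDCN Cal-1 cells (500/well, RPMI plus 10% FBS) incubated with compounds 48 hours at 37C before reading.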
# [7] = qHTS assay for measurement of the activity of small molecule inhibitors on Zika virus induced Caspase-3 activity in human iPSC derived neural progenitor cells (hNPCs) (AID 1224857; active = well fitted curve in the direction sought with a large enough effect; an effect the other way counts as inactive or inconclusive; also: % of control where 0% means no effect; nearly all actives have a fitted effect of over 65% in size)
# In short: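 Percent inhibition of virus-induced caspase-3/7 luminescence (Caspase-Glo), scaled between uninfected cells and Zika-infected cells. hNPCs received compound 1 hr before ZIKV at 2 FFU/cell, with 6 hours infection at 37 C.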
# [8] = qHTS assay for measurement of the activity of small molecule inhibitors on Zika virus induced Caspase-3 activity in human astrocytoma cells (AID 1224859; active = well fitted curve in the direction sought with a large enough effect; an effect the other way counts as inactive or inconclusive;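 also: plate controls were ZIKV-infected untreated cells for no effect and uninfected cells for full effect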)
# In short: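 Luminescent caspase-3/7 read-out (30 min reagent, room temperature) in human SNB-19 cells infected 6 h with ZIKV (2 FFU/cell) after 1 h compound pre-incubation; Data were normalised to uninfected and infected wells.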
# [9] = qHTS Screen of the MIPE 4.0 Collection Against Ewings Sarcoma (RDES) (AID 1259252; active = well fitted curve in the direction sought with a large enough effect; an effect the other way counts as inactive or inconclusive; also: nearly all actives have a fitted effect of over 35% in size; also: potency is read from the fitted curve at half-maximal effect)
# In short: (§2)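 Cells plated in serum-containing RPMI (5% FBS) and treated with compound dilutions for 48 h. Readout luminescent viability; normalization relied on vehicle (no inhibition) and media-only columns (full inhibition).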
# [10] = qHTS Screen of the MIPE 4.0 Collection Against Ewings Sarcoma (TC71) (AID 1259253; active = well fitted curve in the direction sought with a large enough effect; an effect the other way counts as inactive or inconclusive; also: nearly all actives have a fitted effect of over 40% in size; also: potency is read from the fitted curve at half-maximal effect)
# In short: as §2
# [11] = qHTS Screen of the MIPE 4.0 Collection Against Ewings Sarcoma (TC32) (AID 1259256; active = well fitted curve in the direction sought with a large enough effect; an effect the other way counts as inactive or inconclusive; also: nearly all actives have a fitted effect of over 45% in size; also: potency is read from the fitted curve at half-maximal effect)
# In short: as §2
# [12] = qHTS profiling for inhibitors of Plasmodium falciparum (DD2) proliferation (AID 743323); conditions: lower = more inhibition; at 28.7 µM (top of the series) unless noted
# In short: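 Parasite DNA quantified by SYBR Green fluorescence (ex 485, em 535 nm) after saponin/Triton lysis and overnight dark incubation. Cultures: 0.3% parasitemia, 2.5% hematocrit, 72 h, 37 C; data scaled between DMSO and 0.29 uM artemisinin.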
# [13] = qHTS profiling for inhibitors of Plasmodium falciparum (HB3) proliferation (AID 743324; active = well fitted curve in the direction sought with a large enough effect; an effect the other way counts as inactive or inconclusive;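 also: 100% = DMSO vehicle wells and 0% = artemisinin-treated control wells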); conditions: Plasmodium falciparum HB3 blood-stage proliferation; at 28.7 µM (top of the series) unless noted
# In short: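 SYBR Green fluorescence (485 ex/535 em) of lysed cultures, incubated overnight at room temperature in the dark, quantifies parasite DNA. Infected erythrocytes at 0.3% parasitemia and 2.5% hematocrit were exposed 72 h; values normalized to DMSO and 0.29 uM artemisinin controls.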
# [14] = qHTS Screen of the MIPE 4.0 Collection Against Ewings Sarcoma (EW8) (AID 1259255; active = well fitted curve in the direction sought with a large enough effect; an effect the other way counts as inactive or inconclusive;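 also: 100% = DMSO-treated cells and 0% = medium-only wells without cells; nearly all actives have a fitted effect of over 35% in size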)
# In short: as §2
# [15] = Identifying Small Molecule Inhibitors of Pancreatic Cancer Stem Cells (A2780, Spheroid) (AID 1259357; active = well fitted curve in the direction sought with a large enough effect; an effect the other way counts as inactive or inconclusive; also: potency is read from the fitted curve at half-maximal effect;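 also: spheroids pre-formed over 14 days in stem cell medium on hydrogel; compound exposure lasted 48 h before the ATP luminescence read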); conditions: Potency: A2780 spheroid viability
# In short: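 Spheroids grown 14 days in stem cell media on hydrogel-coated nonadherent plates; 2D lines seeded directly. Compounds added after 4 h attachment, 48 h at 37C, 5% CO2; CellTiter-Glo luminescence normalized to DMSO (no inhibition) and no-cell wells (full inhibition).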
# [16] = Identifying Small Molecule Inhibitors of Pancreatic Cancer Stem Cells (A278, Adherent) (AID 1259361; active = well fitted curve in the direction sought with a large enough effect; an effect the other way counts as inactive or inconclusive;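 also: viability read after 48 h compound exposure; nearly all actives have a fitted effect of over 35% in size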;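 as to viability (% of control): 100% = DMSO-treated cells and 0% = cell-free media-only wells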)
# In short: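 Pre-formed 14-day tumor spheroids or adherent cells dosed and incubated 48 h, 37C, 5% CO2. Viability assessed by CellTiter-Glo.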
# [17] = Identifying Small Molecule Inhibitors of Pancreatic Cancer Stem Cells (Panc1, Spheroid) (AID 1259359; active = well fitted curve in the direction sought with a large enough effect; an effect the other way counts as inactive or inconclusive;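 also: potency is read from the fitted curve at half-maximal effect; compound exposure lasted 48 h before reading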)
# In short: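 Endpoint: ATP-based luminescence, 48 h drug exposure. Bortezomib at 9.2 uM final as full-kill control; DMSO vehicle as negative control; activity normalized between vehicle and cell-free wells.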
# [18] = Identifying Small Molecule Inhibitors of Pancreatic Cancer Stem Cells (Panc1, Adherent) (AID 1259362; active = well fitted curve in the direction sought with a large enough effect; an effect the other way counts as inactive or inconclusive; also: potency is read from the fitted curve at half-maximal effect); conditions: Potency: viability
# In short: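 Viability is scored by CellTiter-Glo luminescence 48 h after dosing, expressed as percent activity against vehicle and no-cell references. Spheroid formats rely on cells cultured 14 days in stem cell media beforehand.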
SMILES,"parasite growth, % of DMSO control [1]","parasite growth remaining, % of DMSO control (lower = more inhibition) [2]","parasite growth, % of control (lower = inhibition) [3]","growth, % of control [4]","cell viability, % of control (lower = more cytotoxic) [5]",viability (% of control) [6],Potency [7],Potency [8],Potency [9],Potency [10],Potency [11],"activity, percent of control [12] [%]","remaining proliferation (% of control), lower = more inhibition [13] [%]",Potency [14],Potency [15],IC50 (viability decrease) [16],Potency [17],Potency [18]
COc1ccc(-c2oc3c(CC=C(C)C)c(O)cc(O)c3c(=O)c2O)cc1,4.59%,9.79%,11.9%,4.42%,188%,45.1%,inactive,inactive,14.8 µM (active),18.7 µM (active),23.5 µM (active),–,–,–,–,–,–,–
Cn1c(=O)c(-c2c(Cl)cccc2Cl)cc2cnc(Nc3cccc(C(=O)O)c3)nc21,12.8%,13.6%,19.9%,15.5%,462%,77.7%,inactive,inactive,0.0662 µM (active),inactive,inactive,–,–,–,–,–,–,–
Cc1cc(CS(=O)(=O)c2ccccc2)cc(OCc2ccc(CN3CCC[C@H]3CO)cc2)c1,33.1%,30.3%,18.8%,66.2%,318%,76.3%,inactive,inactive,20.9 µM (active),20.9 µM (active),20.9 µM (active),–,–,–,–,–,–,–
C[C@@H]1O[C@@H](O[C@H]2CC[C@@]3(C)[C@H](CC[C@@H]4[C@H]3C[C@@H](O)[C@]3(C)[C@@H](C5=CC(=O)OC5)CC[C@]43O)C2)C[C@H](O)[C@@H]1O[C@H]1C[C@H](O)[C@H](O[C@H]2C[C@H](O)[C@@H](O)[C@@H](C)O2)[C@H](C)O1 (stereo in doubt),57.6% [at 57.5 µM],91.8% [at 57.5 µM],67.5% [at 57.5 µM],57% [at 57.5 µM],7.85% [at 92.2 µM],4.87% [at 92.2 µM],inactive,inactive,0.34 µM (active),0.241 µM (active),0.241 µM (active),–,–,–,–,–,–,–
O=C(NCCCCN1CCOCC1)c1cc2ccccc2o1,89%,99.3%,41.5%,87.4%,213%,109%,inactive,inactive,inactive,inactive,inactive,–,–,–,–,–,–,–
CCOC(=O)[C@H]1O[C@H]1C(=O)N[C@@H](CC(C)C)C(=O)NCCC(C)C,15.6%,12.9%,15.6%,4.47%,74.8%,95%,inactive,inactive,inactive,2.96 µM (active),18.7 µM (active),–,–,–,–,–,–,–
CCOC(=O)N1CCN([N+]([O-])=NOc2cc(ON=[N+]([O-])N3CCN(C(=O)OCC)CC3)c([N+](=O)[O-])cc2[N+](=O)[O-])CC1,56.9%,45.7%,49.8%,48%,87.7%,81.2%,inactive,inactive,inactive,inactive,4.18 µM (active),–,–,–,–,–,–,–
O=C1Nc2ccc(I)cc2C1=Cc1cc(Br)c(O)c(Br)c1,20.7%,30.6%,32.9%,17.7%,562%,106%,inactive,inactive,18.7 µM (active),18.7 µM (active),20.9 µM (active),–,–,–,–,–,–,–
COc1ccc(-c2cc3nccn3c(Nc3ncccc3C(N)=O)n2)cc1OC,4.5%,9.28%,5.75%,2.93%,47.7%,26.1%,inactive,inactive,14.8 µM (active),2.64 µM (active),–,–,–,–,–,–,–,–
COc1cc2ncnc(Nc3cc(Br)c(O)c(Br)c3)c2cc1OC,10.7%,54.4%,–,5.25%,15.7%,11%,inactive,inactive,0.0418 µM (active),0.059 µM (active),0.418 µM (active),–,–,–,–,–,–,–
Nc1ncnc2c1ncn2[C@@H]1O[C@H](CO)[C@@H](O)[C@@H]1O,6.49%,–,6.61%,6.56%,108%,18.3%,inactive,inactive,16.6 µM (active),6.62 µM (active),–,–,–,–,–,–,–,–
CN1C(=O)C(Cc2c[nH]c3ccccc23)NC1=S (configuration not stated),338%,99%,123%,245%,70.1%,106%,inactive,inactive,inactive,–,inactive,91.5,73.5,inactive,inactive,inactive,–,–
CN(C)CCN(C)C(=O)c1ccc(NC(=O)Nc2ccc(-c3nc(N4CCOCC4)c4ccn(CC(F)(F)F)c4n3)cc2)cc1,5.47%,8.31%,–,5.21%,4.33%,3.29%,inactive,inactive,0.0187 µM (active),0.0743 µM (active),–,0.114,-1,–,0.418 µM (active),0.0418 µM (active),6.62 µM (active),14.8 µM (active)

# From PubChem BioAssay (NCATS)
